This note sets out measurements from PubChem BioAssay AID584 (National Center for Advancing Translational Sciences (NCATS), 2007).

Molecules are shown by their SMILES. Out of some 71,000 compounds screened, about 65 (0.09%) were called active. The list comes from a sample in which actives are over-represented; it also holds similar structures and randomly drawn compounds. A number with no mark means an inactive call. The call rests on the fitted dose curve; in most records, active means well fitted curve in the direction sought with a large enough effect; inconclusive means small, poorly fitted or top-dose-only effect; inactive means flat fitted curve, though single readings scatter.
On the % scale 0 is the no-effect control and ±100 the full control effect.

In this experiment the target is Beta-lactamase (Escherichia coli (strain K12)) (UniProt P00811). As to the kind of experiment: Promiscuous and Specific Inhibitors of AmpC Beta-Lactamase (assay with detergent). Particulars: purified AmpC, nitrocefin hydrolysis with detergent; series mostly up to 28.7 µM; activity change, negative = inhibition: at the top concentration. How it is done: NIH Molecular Libraries Screening Centers Network [MLSCN]
Sequence of Beta-lactamase (Escherichia coli (strain K12)) (P00811 whole entry, looked up): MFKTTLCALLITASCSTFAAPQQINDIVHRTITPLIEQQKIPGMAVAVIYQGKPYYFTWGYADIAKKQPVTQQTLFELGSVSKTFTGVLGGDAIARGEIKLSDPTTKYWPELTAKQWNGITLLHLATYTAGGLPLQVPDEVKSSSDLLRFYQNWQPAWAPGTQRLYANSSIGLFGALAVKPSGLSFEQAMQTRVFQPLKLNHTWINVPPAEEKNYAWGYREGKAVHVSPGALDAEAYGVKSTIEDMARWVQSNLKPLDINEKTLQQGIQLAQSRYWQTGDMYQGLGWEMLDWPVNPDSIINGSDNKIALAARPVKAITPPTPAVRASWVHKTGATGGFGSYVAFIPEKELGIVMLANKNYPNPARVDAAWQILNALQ
NIH Chemical Genomics Center [NCGC]
PI Name: Shoichet, Brian K.
This aggregation profiling approach exploits the sensitivity of aggregate formation to detergent. Inhibition of b-lactamase is measured in the presence and absence of 0.01% Triton X-100. This particular assay had the prescence of 0.01% Triton X-100. See Pubchem assay "Promiscuous and Specific Inhibitors of AmpC Beta-Lactamase (assay without detergent)" for related screen. Compounds that inhibit only in the absence of detergent are considered likely promiscuous aggregators.
A screen of 1,030 compounds was performed in Brian Shoichet's lab in 96-well format. AmpC activity was measured by following the absorbance at 480 nm. Nitrocefin is a chromogenic substrate: while nitrocefin is yellow (lmax 390 nm), the product of its hydrolysis is red (lmax 486 nm, 17,000 M-1). AmpC beta lactamase was provided by Brian Shoichet and Brian Feng, UCSF.
NCGC Assay Protocol Summary:
20 mM phosphate buffer, pH 7.0
Triton X-100: No Detergent screen: 0.0001%, Detergent screen: 0.01%.
Buffer in columns 3 and 4 as negative control (no enzyme).
5.3 nM AmpC in columns 1, 2, 5-48. Titration of UCSF compound 9 control (from 10 mM, then 1:2) pin-transferred to column 2. Column 1 is neutral (100% activity).
Six uL of reagents were dispensed to 1536-well Greiner black clear bottom plates. Compounds and controls (23 nL) were transferred via Kalypsys PinTool. The plates were incubated for 15 min at room temperature, and then 2 uL of 800 uM solution of nitrocefin was added to start the reaction. The plates were immediately transferred to and read every 20 seconds for 4 min on ViewLux (Perkin-Elmer) High-throughput CCD imager using 480 nm absorbance protocol. During dispense, reagent bottles were kept submerged into 4 deg C water bath.
Keywords: NIH Roadmap, MLSCN, MLI, MLSMR, qHTS, NCGC, AmpC Beta-Lactamase, Aggregation
Turning to `CCc1nnc(NC(=O)c2ccc(S(=O)(=O)NC3CCCCC3)cc2)s1`, the “activity change, negative = inhibition” value was 10.1%.
The value for `Cc1ccc(-c2ccc(=O)n(CC(=O)NCCCN3CCCCC3)n2)cc1` was -2.99%; that for `CCCC(=O)C1=C(N(C)c2ccccc2)CC(C)(C)C(C(=O)OC)C1=O` (centres undefined) was -2.7%; that for `O=S(=O)(Nc1ccc2nc(-c3ccco3)[nH]c2c1)c1ccccc1` was -0.749%.
The result for `N#Cc1c2c(c(N3CCN(CCO)CC3)n3c1nc1ccccc13)CCCC2` reads -1.69%; that for `Cc1ccc(S(=O)(=O)N2CCOCC2)cc1C(=O)NCc1ccc(F)cc1`, -4.01%; that for `CC(C)(C)n1nnnc1C(c1ccc2ncccc2c1)N1CCSCC1` (centres undefined), -3.81%.
`CCC(C)(C)n1nnnc1C(c1cccs1)N1CCN(c2nc3ccccc3s2)CC1` (centres undefined): the “activity change, negative = inhibition” value is 0.863%.
The result for `CCCn1c(-c2ccc(F)cc2)nc2c(NC3CCN(Cc4ccccc4)C3)nc(C)nc21` (centres undefined) reads 13.7%; that for `CCCCCCCCCCCC(=O)O[C@H](CC(=O)O)C[N+](C)(C)C`, -4.2%; that for `O=C1N(Cc2ccc3c(c2)OCO3)c2ccccc2C1(O)c1c[nH]c2ccccc12` (centres undefined), 1.62%.
With `COc1ccc2occ(C(=O)c3ccc(N=C(C)N(C)C)cc3)c2c1`, the “activity change, negative = inhibition” value was -1.09%.
Turning to `COc1ccc(OCC(=O)N2CCN(C(=O)c3cccs3)CC2)cc1`, the “activity change, negative = inhibition” value was -6.48%.
On to `CCCN(CCC)CCNC(=O)c1cc2c(C)nc3ccccc3c2o1`, for which the “activity change, negative = inhibition” value was 9.75%.
Regarding `N#C/C(=C\c1ccc(O)c(O)c1)C(=O)NCc1ccccc1`, the activity change, negative = inhibition entry was “inactive”.
The result for `O=C(NC12CC3CC(CC(C3)C1)C2)N1CCCC(CO)C1` (centres undefined) reads -4.1%.
Consider `CCC(=O)Nc1ccc2c(c1)nc(CCN1CCN(C)CC1)n2C`, for which the “activity change, negative = inhibition” value is -3.74%.
For `CC(C)Cc1ccc(S(=O)(=O)N2CCN(C(=O)c3ccco3)CC2)cc1`, the “activity change, negative = inhibition” value was -7.76%.
The result for `CCNS(=O)(=O)c1ccc(NC(=O)Nc2cccc(C(F)(F)F)c2)cc1` reads 19.8%.
Take `Cc1ccc(-n2nc(-c3ccco3)cc2C(=O)NCc2cccnc2)cc1`: the “activity change, negative = inhibition” value is -4.9%.
Turning to `C#CCN1C(=O)C(O)(CC(=O)c2cc(OC)ccc2OC)c2ccccc21` (centres undefined), the “activity change, negative = inhibition” value is -7.87%.
Consider `NC(=NC(=O)c1ccccc1)C1=C(O)CCC1=O`, for which the “activity change, negative = inhibition” value was 14%.
As to `COC(=O)[C@@]1(Cc2ccc(OC)cc2)[C@H]2c3cc(C(=O)N4CCCC4)n(Cc4ccc(C(F)(F)F)nc4)c3C[C@H]2CN1C(=O)c1ccccc1`, the “activity change, negative = inhibition” value is -0.9%.
For `CC(C)N(C(=O)COC(=O)c1ccccc1C(=O)N1CCN(c2ccc(F)cc2)CC1)C(C)C`, the “activity change, negative = inhibition” value is 9.33%.
The result for `CCC(=O)c1ccc(OCC(O)CN2C(=O)NC(C)(C)C2=O)cc1` (centres undefined) reads 10.9%; that for `COc1ccc(S(=O)(=O)N2CCCC(C(=O)N3CCN(C)CC3)C2)cc1C` (centres undefined), 0.3%; that for `Cc1ccccc1C(=O)NCCN=C1NS(=O)(=O)c2ccccc21`, 7.01%.
The result for `O=C(CN1C(=O)CCC1=O)Nc1ccc(S(=O)(=O)N2CCOCC2)cc1` reads -0.675%; that for `O=C1c2ccccc2C(Nc2ccc3c(c2)OCCO3)N1Cc1ccco1` (centres undefined), 5.99%; that for `Cc1cc(N2C(=O)c3ccc(C(=O)NCc4ccccc4)cc3C2=O)no1`, -2.37%.
With `CCON=C1C(C)(C)C(C)(C)C(C)(C)C1(C)C`, the activity change, negative = inhibition is -1.9% [at 5.75 µM].
The value for `O=C(c1cccs1)N1CCCC(c2nc(-c3ccc(F)cc3)no2)C1` (centres undefined) was -1.33%.
The value for `CC(C)CSC[C@@H]1O[C@H](n2cnc3c(N)nccc32)[C@H](O)[C@@H]1O` was -4% [at 5.75 µM]; that for `O=C(Cn1ccc(=O)[nH]c1=O)Nc1ccc(C(=O)O)c(O)c1` was -5.4% [at 5.75 µM]; that for `COc1ccccc1CNc1ncnc2ccc(-c3c(C)noc3C)cc12` was 10.9%.
The result for `Cc1ccc(S(=O)(=O)N2CCC(C(=O)N[C@@H](C)C(=O)NCc3ccccc3)CC2)cc1` reads -0.931%; that for `c1nnc2c3c4c(sc3ncn12)CCC4`, 2.4%.
Regarding `COc1ccc(-n2ncc3c(N4CCCc5ccccc54)ncnc32)cc1`, the “activity change, negative = inhibition” value is -4.66%.
Consider `CCS(=O)(=O)n1nc(-c2ccccc2)nc1SCc1ccccc1`, for which the “activity change, negative = inhibition” value was -2.9%.
The result for `O=C(CCCn1c(=O)oc2ccccc21)Nc1cccnc1` reads -2.89%; that for `Cc1ccc(Oc2ccc(N)cc2)cc1`, -6.72%.
The value for `Cc1cccc(N2CCN(C(c3ccccc3)c3nnnn3CC3CCCO3)CC2)c1C` (centres undefined) was -2.94%; that for `CC/C(=N\O)C(C)(C)/[N+]([O-])=C/c1ccc(Br)cc1` was -3.57%; that for `Fc1ccccc1CCNc1nnnn1-c1ccccc1` was -2.77%.
The value for `CCOC(=O)c1sc(=S)n2c1[nH]c(=O)c1ccc(C(=O)OC)cc12` was 30.9%; that for `COc1cc(C2C(C#N)=C(C)NC3=C2C(=O)CC(C)(C)C3)ccc1O` (centres undefined) was -0.562%; that for `COc1ccc(-c2noc(COc3ccc(Cl)c(C)c3)n2)cc1` was 8.41%.
Take `NCC[Se][Se]CCN`: the activity change, negative = inhibition was -3% [at 5.75 µM].
Consider `Cn1c(=O)c(-c2ccccc2)nc2cnc(N3CCNCC3)nc21`, for which the “activity change, negative = inhibition” value is -2.9%.
